The values below come from PubChem BioAssay.

The subject of test [1] is Wnt5a (protein binding on small-molecule microarray). Nature of the test: Wnt5a binders on small-molecule microarray, primary screen, biophysical, 635/667 nm fluorescence (AID 1142).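 Also: fluorescence read at 667 nm with signal to noise per printed feature.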 As to conditions: 635 nm fluorescence, higher = more signal.
Test [2] in a line: cell viability in Huh7 cells, primary screen, cytotoxicity control for HCV replication inhibitor project, CellTiter-Glo luminescence, basal, 48 h (AID 1143).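 Also: Huh7 hepatoma cells carrying a hepatitis C replication reporter with no stimulus; test concentration not given here.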 To be noted: Huh7 HCV replicon, higher = more signal, called active from +8 up or from −8 down.
Test [3] in a line: P. aeruginosa biofilm formation inhibitors, primary screen, PAO1 strain, BacTiter-Glo luminescence, LB-PBS (AID 1144). To be noted: 12 h, higher = more signal.
Test [4] in a line: CREB reporter modulators without forskolin, primary screen, cell-based, PC12, CRE-LacZ reporter, unstimulated (AID 1145). As to conditions: no forskolin, luminescence, 4.5 h, higher = more signal, called active from +8 up or from −8 down.
Test [5] can be described thus: CREB reporter modulators under forskolin, primary screen, cell-based, PC12, CRE-LacZ reporter, forskolin-stimulated (AID 1146).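 Also: PC12 cells with 6xCRE LacZ reporter stimulated by forskolin 10 µM; beta-galactosidase reporter signal reflecting CREB driven transcription.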 To be noted: luminescence, 4.5 h, higher = more signal, called active from +8 up or from −8 down.
The target in test [6] is Streptavidin (Streptomyces avidinii) (UniProt P22629). As to the kind of experiment: streptavidin binders on small-molecule microarray, primary screen, artefact control for SMM compound annotation, biophysical, 635/667 nm fluorescence (AID 1147).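 Also: signal reflects streptavidin binding to arrayed compounds as a control protein.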 To be noted: streptavidin binding, higher = more signal.
Test [7] in a line: small-molecule binders of probe aInhba, primary screen, biochemical, small-molecule microarray, 635/667 nm fluorescence (AID 1148).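 Also: score merges 667nm spot fluorescence with signal-to-noise for antibody binding to printed compounds.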 To be noted: higher = more signal.
Test [8] has as its target Torsin-1A (Homo sapiens) (UniProt O14656). Nature of the test: torsin A binders from cell lysate, primary screen, small-molecule microarray, wild-type, 635/667 nm (AID 1149). To be noted: COS7 hTOR1A-WT lysate, 635 nm fluorescence, higher = more signal.
Test [9] has the same target. As to the kind of experiment: small-molecule binders of mutant TOR1A in lysate, primary screen, cell lysate, small-molecule microarray, COS7 lysate, 635/667 nm fluorescence (AID 1150).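 Also: score pools 667 nm emission and signal to noise measuring lysate protein binding.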 To be noted: COS7 hTOR1A mutant lysate, 635 nm fluorescence, higher = more signal.
The subject of test [10] is Sonic hedgehog protein (Shh). Nature of the test: small-molecule binders of Shh protein, primary screen, biochemical, small-molecule microarray, 635/667 nm fluorescence (AID 1151).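 Also: Shh protein binding to compounds spotted on small-molecule microarray slides; score combines spot fluorescence intensity with signal-to-noise across triplicate slides.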 As to conditions: small-molecule microarray binding, 635 nm fluorescence; higher = more signal.
The nature of test [11]: E. coli DRC41 culture turbidity changes, primary screen, E. coli filamentation inducer project, strain DRC41, OD650, 48 h (AID 1152).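 Also: E. coli MC1000 strain DRC41 lacking acrAB efflux pump and sulA.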 As to conditions: E. coli DRC41 (acrAB sulA), higher = more signal, called active from +8 up or from −8 down.
The nature of test [12]: small-molecule binders of probe aLefty1, primary screen, biochemical, small-molecule microarray, 635/667 nm fluorescence (AID 1153).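 Also: score merges spot fluorescence with signal-to-noise ratio from the scanned slide images.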 As to conditions: higher = more signal.
Test [13] can be described thus: PSAC antagonists in infected red cells, primary screen, cell-based, P. falciparum Indochina, OD700, 1 h (AID 1154). To be noted: P. falciparum Indochina infected RBC osmotic lysis, higher = more signal, called active from +8 up or from −8 down.
A short description of test [14]: PSAC antagonists in infected red cells, primary screen, cell-based, P. falciparum Indochina, OD700, 2 h (AID 1155).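 Also: lysis reports solute entry through the parasite surface anion channel PSAC; channel blockers reduce lysis of infected cells.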 To be noted: P. falciparum Indochina infected erythrocytes, osmotic lysis OD700; higher = more signal, called active from +8 up or from −8 down.
A short description of test [15]: osmotic lysis modulators in infected erythrocytes, primary screen, PSAC antagonist project, cell-based, P. falciparum Indochina, OD700, 3 h (AID 1156). To be noted: higher = more signal, called active from +8 up or from −8 down.
The nature of test [16]: PSAC antagonists in infected red cells, primary screen, cell-based, P. falciparum Indochina, OD700, 18 h (AID 1157). To be noted: P. falciparum Indochina infected erythrocytes, osmotic lysis OD700, 18 h; higher = more signal, called active from +8 up or from −8 down.
A short description of test [17]: modulators of S6 phosphorylation in cells, primary screen, cell-based, A549, cytoblot, luminescence, serum-stimulated (AID 1158).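 Also: serum-stimulated A549 lung adenocarcinoma cells; signal is phosphorylated S6 detected by cytoblot immunostaining with HRP secondary.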 To be noted: A549 phospho-S6 cytoblot, 5 h, higher = more signal.
Test [18] has as its target NADPH oxidase 2 (Homo sapiens) (UniProt P04839). As to the kind of experiment: NOX2-dependent H2O2 signal modulators, primary screen, NOX inhibitor project, cell-based, HEK293-NOX2, PMA-stimulated, Amplex Red fluorescence (AID 1159). Also: test concentration not given here. As to conditions: 45 min, higher = more signal, called active from +8 up or from −8 down.
The target in test [19] is NADPH oxidase 4 (Homo sapiens) (UniProt Q9NPH5). Nature of the test: NOX4-dependent H2O2 signal modulators, primary screen, NOX inhibitor project, cell-based, HEK293-NOX4, tetracycline-induced, Amplex Red fluorescence (AID 1160). As to conditions: 45 min, higher = more signal, called active from +8 up or from −8 down.
For test [20], the target named is NADPH oxidase 5 (Homo sapiens) (UniProt Q96PH1). Nature of the test: NOX5-dependent H2O2 signal modulators, primary screen, NOX inhibitor project, cell-based, HEK293-NOX5, Amplex Red fluorescence (AID 1161). To be noted: HEK293-NOX5, ionomycin, 45 min, higher = more signal.

Active and inactive are the calls of the source. Unless noted, no rule for the calls is given here.

Torsin-1A (Homo sapiens), sequence (O14656 whole entry, looked up): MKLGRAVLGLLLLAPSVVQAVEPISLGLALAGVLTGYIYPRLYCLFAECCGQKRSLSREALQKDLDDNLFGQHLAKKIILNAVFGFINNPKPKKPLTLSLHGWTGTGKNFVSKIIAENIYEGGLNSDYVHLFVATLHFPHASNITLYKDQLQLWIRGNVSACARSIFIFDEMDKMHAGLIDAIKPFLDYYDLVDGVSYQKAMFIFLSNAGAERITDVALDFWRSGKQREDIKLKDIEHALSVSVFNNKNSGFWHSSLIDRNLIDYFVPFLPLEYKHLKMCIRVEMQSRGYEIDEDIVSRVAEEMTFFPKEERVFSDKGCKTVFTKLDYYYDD
NADPH oxidase 4 (Homo sapiens), sequence (Q9NPH5 whole entry, looked up): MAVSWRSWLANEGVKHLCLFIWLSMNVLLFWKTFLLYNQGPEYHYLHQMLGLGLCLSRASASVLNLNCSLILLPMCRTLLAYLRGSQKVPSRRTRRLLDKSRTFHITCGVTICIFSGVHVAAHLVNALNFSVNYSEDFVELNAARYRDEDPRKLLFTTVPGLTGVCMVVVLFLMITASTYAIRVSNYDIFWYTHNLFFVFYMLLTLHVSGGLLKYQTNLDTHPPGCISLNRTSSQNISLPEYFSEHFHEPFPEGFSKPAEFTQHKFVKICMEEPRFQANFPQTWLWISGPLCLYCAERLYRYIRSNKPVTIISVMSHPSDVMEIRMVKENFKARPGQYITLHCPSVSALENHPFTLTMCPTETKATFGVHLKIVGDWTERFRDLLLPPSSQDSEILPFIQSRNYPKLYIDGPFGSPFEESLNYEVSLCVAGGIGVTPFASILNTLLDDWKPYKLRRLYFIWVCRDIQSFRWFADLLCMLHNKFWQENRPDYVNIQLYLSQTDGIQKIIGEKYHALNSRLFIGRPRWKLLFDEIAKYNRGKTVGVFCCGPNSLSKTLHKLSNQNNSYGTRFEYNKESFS
NADPH oxidase 2 (Homo sapiens), sequence (P04839 whole entry, looked up): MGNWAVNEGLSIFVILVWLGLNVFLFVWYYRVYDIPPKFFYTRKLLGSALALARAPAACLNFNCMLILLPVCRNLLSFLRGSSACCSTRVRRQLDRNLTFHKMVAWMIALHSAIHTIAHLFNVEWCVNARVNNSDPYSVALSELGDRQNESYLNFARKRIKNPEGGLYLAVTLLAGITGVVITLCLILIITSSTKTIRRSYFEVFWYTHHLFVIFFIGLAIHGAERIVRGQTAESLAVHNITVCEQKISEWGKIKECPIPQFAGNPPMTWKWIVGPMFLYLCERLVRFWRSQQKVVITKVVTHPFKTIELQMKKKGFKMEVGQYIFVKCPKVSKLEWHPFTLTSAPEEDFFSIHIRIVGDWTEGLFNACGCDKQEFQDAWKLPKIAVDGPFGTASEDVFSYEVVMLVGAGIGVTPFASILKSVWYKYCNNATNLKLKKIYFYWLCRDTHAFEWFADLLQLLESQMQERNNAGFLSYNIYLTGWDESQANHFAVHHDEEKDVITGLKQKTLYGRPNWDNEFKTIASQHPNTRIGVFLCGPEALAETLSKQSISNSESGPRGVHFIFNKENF
NADPH oxidase 5 (Homo sapiens), sequence (Q96PH1 whole entry, looked up): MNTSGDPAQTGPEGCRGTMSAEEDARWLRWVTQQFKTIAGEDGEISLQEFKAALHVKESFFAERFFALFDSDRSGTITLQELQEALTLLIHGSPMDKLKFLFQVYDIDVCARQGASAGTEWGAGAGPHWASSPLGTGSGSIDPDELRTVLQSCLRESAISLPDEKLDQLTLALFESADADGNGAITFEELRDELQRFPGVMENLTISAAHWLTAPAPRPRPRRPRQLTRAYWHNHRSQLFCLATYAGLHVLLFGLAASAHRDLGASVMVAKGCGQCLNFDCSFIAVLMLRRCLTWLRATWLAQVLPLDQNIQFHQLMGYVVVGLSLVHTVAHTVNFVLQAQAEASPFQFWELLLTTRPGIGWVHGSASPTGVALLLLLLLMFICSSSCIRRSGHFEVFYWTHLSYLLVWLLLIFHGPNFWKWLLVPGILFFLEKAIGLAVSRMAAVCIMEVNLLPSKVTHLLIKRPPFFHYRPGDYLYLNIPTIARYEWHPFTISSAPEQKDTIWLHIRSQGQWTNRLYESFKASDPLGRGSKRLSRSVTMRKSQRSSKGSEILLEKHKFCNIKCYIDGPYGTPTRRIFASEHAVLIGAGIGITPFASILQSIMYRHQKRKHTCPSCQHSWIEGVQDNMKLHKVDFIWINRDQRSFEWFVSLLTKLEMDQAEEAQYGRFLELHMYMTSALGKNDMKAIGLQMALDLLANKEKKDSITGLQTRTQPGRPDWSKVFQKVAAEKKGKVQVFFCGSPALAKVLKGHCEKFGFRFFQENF
Streptavidin (Streptomyces avidinii), sequence (P22629 whole entry, looked up): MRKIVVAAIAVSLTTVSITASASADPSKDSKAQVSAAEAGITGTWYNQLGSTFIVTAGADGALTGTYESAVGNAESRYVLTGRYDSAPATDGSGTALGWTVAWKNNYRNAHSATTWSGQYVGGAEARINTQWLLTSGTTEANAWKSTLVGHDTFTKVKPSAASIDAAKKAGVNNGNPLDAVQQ

For the molecule `COC(=O)[C@@H]1CC[C@H](C)[C@@H](c2ccc(Br)cc2)N1C(=O)C(F)(F)F`, the composite z-score was -0.237 in [1]; -0.307 in [6]; -0.0944 in test [7]; -0.179 with Torsin-1A (Homo sapiens) [8]; -0.835 in the test with Torsin-1A (Homo sapiens) [9]; -0.14 in test [10]. In addition, the composite z-score in test [12] is -0.103. The z-score in test [2] was -0.322 (inactive); in test [3], -0.69 (inactive); in [4], 0.565 (inactive); in test [5], -0.344 (inactive); in test [11], -0.643 (inactive); in test [13] it was 1.08 (inactive). Also, the z-score in test [14] was -0.0008 (inactive); in test [15], 0.266 (inactive); in test [16], 0.2 (inactive); in test [17], -0.56; in test [18] it was 0.301 (inactive); in test [19], 0.467 (inactive). This molecule also displayed a z-score in test [20] of 0.18.

Turning to `CC(=O)OC[C@H]1O[C@@H](ON=C(C)C)[C@H](OC(C)=O)[C@@H](OC(C)=O)[C@@H]1OC(C)=O`, the composite z-score is 0.47 in test [1]; -1.26 in [6]; -0.0695 in test [7]; 0.456 in the test with Torsin-1A (Homo sapiens) [8]; 0.188 with Torsin-1A (Homo sapiens) [9]; -0.856 in [10]. In test [12], this molecule registered a composite z-score of 0.145. Further, the z-score was 0.238 (inactive) in test [2]; -0.291 (inactive) in test [3]; 0.499 (inactive) in test [4]; 0.101 (inactive) in test [5]; -1.83 (inactive) in [11]; 0.421 (inactive) in test [13]. For the same molecule, the z-score in test [14] was 1.12 (inactive); in test [15] it was 0.638 (inactive); in test [16], 0.539 (inactive); in test [17], 0.152; in [18], 1.27 (inactive); in test [19], 0.378 (inactive). The z-score in [20] was -0.611.

As to `CCOC(=O)CCN1C(=O)[C@H]2[C@H]3[C@H](O)[C@H](O)CC(=NOCC=C(C)CCC=C(C)C)[C@@H]3CC[C@H]2C1=O`, the composite z-score in [1] is 0.377; in test [6] it was 0.111; in test [7], 0.0756; with Torsin-1A (Homo sapiens) [8] it was 0.957; in the test with Torsin-1A (Homo sapiens) [9], 0.588; in test [10], 1.02. For the same molecule, in [12], the composite z-score was -0.193. In addition, the z-score is 0.16 (inactive) in [2]; 0.0232 (inactive) in test [3]; 0.875 (inactive) in test [4]; 0.427 (inactive) in [5]; -0.879 (inactive) in [11]; 0.0845 (inactive) in [13]. The z-score in [14] is 0.278 (inactive); in [15], -0.931 (inactive); in test [16] it was -0.014 (inactive); in test [17], 0.233; in [18], -0.737 (inactive); in test [19], 0.511 (inactive). The z-score in [20] is -0.0503.

Take `C#CCCCON=C1[C@H]2CCn3c(=O)n([C@@H](CC)c4ccccc4)c(=O)n3[C@H]2[C@H](O)[C@@H]2O[C@H]12`: the composite z-score in test [1] is 0.352; in test [6], 0.017; in test [7], -0.045; with Torsin-1A (Homo sapiens) [8], -0.0784; with Torsin-1A (Homo sapiens) [9], 0.472; in [10] it was 0.441. Also, the composite z-score in [12] is -0.101. The z-score in test [2] was 0.222 (inactive); in test [3], 0.453 (inactive); in [4], 1.15 (inactive); in [5], 0.253 (inactive); in test [11], -1.02 (inactive); in [13], 0.957 (inactive). Besides, the z-score in test [14] was 0.193 (inactive); in [15] it was 0.461 (inactive); in [16] it was 0.0103 (inactive); in test [17], 1.09; in test [18] it was 1.29 (inactive); in [19], 0.633 (inactive). In test [20], this molecule had a z-score of 1.12.

In the case of `COC(=O)[C@@H]1CC[C@H](C)[C@@H](c2ccc(C)cc2)N1C(=O)c1ccc(C=NOC[C@H]2O[C@H](c3ccccc3)C=C[C@@H]2Oc2ccc(OC)cc2)cc1`, the composite z-score in test [1] was -0.134; in [6], -0.216; in [7] it was 0.0018; with Torsin-1A (Homo sapiens) [8], -0.671; with Torsin-1A (Homo sapiens) [9] it was -0.329; in test [10], 0.415. The composite z-score in test [12] is -0.0236. The z-score in [2] is -0.814 (inactive); in test [3], 0.605 (inactive); in [4] it was 0.253 (inactive); in test [5] it was 0.718 (inactive); in test [11] it was 0.229 (inactive); in test [13] it was 0.639 (inactive). Besides, the z-score is 1.11 (inactive) in [14]; 0.708 (inactive) in [15]; 0.44 (inactive) in [16]; -0.0476 in [17]; 1.65 (inactive) in test [18]; 0.846 (inactive) in test [19]. This molecule also returned a z-score in test [20] of 0.385.

In the case of `CC(C)=CCCC(C)=CCON=C1[C@H]2CCn3c(=O)n(-c4ccccc4)c(=O)n3[C@H]2[C@H](O)[C@@H]2O[C@H]12`, the composite z-score in test [1] worked out at 0.0694; in [6] it was 1.07; in test [7], 0.0319; in the test with Torsin-1A (Homo sapiens) [8], 1.02; with Torsin-1A (Homo sapiens) [9] it was 0.413; in test [10] it was 1.38. Besides, in [12], the composite z-score is 0.688. Besides, the z-score in [2] is -1.7 (inactive); in test [3], -0.044 (inactive); in test [4], -0.473 (inactive); in test [5] it was -0.271 (inactive); in test [11], -0.484 (inactive); in test [13], 4.93 (inactive). Besides, the z-score in test [14] was 0.635 (inactive); in [15], 2.07 (inactive); in [16], 0.695 (inactive); in [17] it was 0.897; in [18], 0.856 (inactive); in test [19], 0.577 (inactive). Further, the z-score in test [20] was -0.799.

On to `CC(=O)OC[C@H]1O[C@H](CC=NO[C@@H](C)c2cn([C@H](CO)Cc3ccccc3)nn2)C=C[C@@H]1OC(C)=O`, for which the composite z-score in test [1] was 0.0065; in test [6], 0.777; in [7], -0.0963; in the test with Torsin-1A (Homo sapiens) [8], 0.542; with Torsin-1A (Homo sapiens) [9], 0.692; in test [10] it was 0.911. For the same molecule, the composite z-score in test [12] is -0.196. The z-score in test [2] was -2.35 (inactive); in test [3], -0.902 (inactive); in [4], 1.67 (inactive); in [5] it was 0.114 (inactive); in test [11] it was -0.89 (inactive); in test [13], -0.719 (inactive). Also, the z-score is -0.429 (inactive) in test [14]; 0.656 (inactive) in test [15]; -1.23 (inactive) in [16]; 0.703 in [17]; -2.05 (inactive) in test [18]; -2.01 (inactive) in [19]. Further, the z-score in test [20] is -1.41.

Consider `COC(=O)C(C(=O)OC)C1CCCC(=O)C1` (stereo not given), for which the composite z-score in test [1] is -0.155; in [6] it was 0.402; in test [7], -0.274; with Torsin-1A (Homo sapiens) [8], 0.622; with Torsin-1A (Homo sapiens) [9] it was 1.42; in test [10] it was 0.769. Further, the composite z-score in [12] was -0.284. In addition, the z-score was -0.509 (inactive) in test [2]; -0.619 (inactive) in [3]; -0.886 (inactive) in test [4]; -0.0388 (inactive) in test [5]; -1.06 (inactive) in test [11]; 0.69 (inactive) in [13]. Further, the z-score in [14] was -0.176 (inactive); in test [15], 0.426 (inactive); in test [16], -0.29 (inactive); in [17], 0.649; in test [18] it was -1.18 (inactive); in test [19] it was -1.61 (inactive). Also, the z-score in test [20] worked out at 0.921.
